Reference: PubChem BioAssay (NCI)
This is part of a sample that, as a whole, favours compounds with a hit. Of some 83,000 tested, about 20% had one in any assay.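 Testing used 96-well plates and a 48-hour single-concentration exposure. Example: -40 means 40% of the starting cells died.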 A number with no mark means an inactive call. Calls of active or inactive are those of the source. The calls were made as follows: active = growth percent below 10; inactive = the rest.

system: TK-10 renal; test: NCI-60 one-dose screen, 48 h (100 = growth as untreated, 0 = no growth, -100 = all killed); settings: 10 µM unless noted

SMILES | growth
Cc1nc(N)sc1C(=O)NCCO | 112%
CCCCCCCCCCCCCCCCC(=O)O.CCCCCCCCCCCCCCCCCC(=O)O.CCCCCCCCCCCCCCCCCC(=O)O.CCCCCCCCCCCCCCCCCC(=O)O.CCCCCCCCCCCCCCCCCC(=O)O.CO[CH-]OC12COC1CC(O)C1(C)C(O)C(OC(C)O)C3=C(C)C(OC(=O)C(O)C([NH-])c4ccccc4)CC(O)(C(OC(=O)c4ccccc4)C21)C3(C)C.[Cu+].[Zn].[Zn].[Zn].[Zn].[Zn] (centres undefined) | 48%
O=S(=O)(O)CCI | 95.7%
CC1(C)NCCC[C@]2(C)[C@H]3CC=C4[C@@H]5C[C@](C)(COC(=O)c6ccccc6C(=O)O)CC[C@]5(C)CC[C@@]4(C)[C@]3(C)CC[C@@H]12 | 36%
c1ccc2[nH]c(-c3ccc(OCCCCCOc4ccc(-c5nc6ccccc6[nH]5)cc4)cc3)nc2c1 | -50.9% (active)
COc1nc(OC)nc(-c2cc(C(=O)c3ccc(Br)cc3)n3cc(C)cc(C)c23)n1 | 82.1%
CN1CCN(Cc2ccc(NC(=O)c3ccc(C#Cc4c(N)ncc5ccc(F)cc45)cc3)cc2C(F)(F)F)CC1 | -42.2% (active)
CC(C)(C)OC(=O)N1C/C(=C\c2ccccc2)C(=O)/C(=C/c2ccccc2)C1 | 102%
O=C(CN1C(=O)NC(c2ccccc2)(c2ccccc2)C1=O)c1ccc(N2CCCC2)cc1 | 98.4%
C[C@H]1C[C@@H](n2cnc3c(N)nccc32)[C@H](O)[C@@H]1O | 119%
Cc1nc2c(nnn2-c2ccccc2)c2nc(-c3ccccc3)oc(=O)c12 | 104%
COc1cc2oc(-c3ccc(NC(=O)c4ccccc4)cc3)cc(=O)c2c(OC)c1OC | 91.8%
COc1cccc2c1n([O-])c1cccc(OC)c1[n+]2=O | 59.8%
CC1C(=O)CCCC1=O | 102%
Oc1ccccc1/C=N/N=C/c1c(O)ccc2ccccc12 | 101%
FC(F)(F)c1cccc(-c2[nH]ncc2-c2nnnn2-c2ccccc2)c1 | 65.5%
Nc1ccc(S(=O)(=O)c2ccc(NO)cc2)cc1 | 131%
Nc1ccc(S(=O)(=O)Nc2cc(F)cc(F)c2)cc1 | 112%
CC(C)(C)c1ccc([I+]c2ccc(C(C)(C)C)cc2)cc1 | 23.5%
O=C1NCCN1/N=C/c1c(Cl)nc2n1CCS2 | 116%
CC(=O)OCC1O[C@@H](OC(C)=O)[C@@H](NC(=O)NS(=O)(=O)c2ccccc2)C(OC(C)=O)[C@@H]1OC(C)=O (some centres undefined) | 98.6%
COc1ccc(Cn2cc3c(c2-c2ccccc2)CCc2cnoc2-3)cc1OC | 70.4%
CCn1cc(C(=O)O)c(=O)c2cc(F)c(N3CCN(S(=O)(=O)c4ccc(Cl)cc4)CC3)cc21 | 53.6%
Cc1ccc(C(=O)Nc2ccc(CN3CCN(C)CC3)c(C(F)(F)F)c2)cc1C#Cc1cnc(N)c2ccc(C#N)cc12 | 52.7%
